Results taken from PubChem BioAssay (NCATS).
Records with an inconclusive call do not appear. Values without a mark were called inactive. Calls come from the whole dose curve; as a rule, active = well fitted inhibition curve with a large enough effect; inconclusive = small, poorly fitted or top-dose-only effect; inactive = no such curve, though single readings can be large or run the other way.

Each molecule was assayed against Rap guanine nucleotide exchange factor 3 (Homo sapiens) (UniProt O95398) (assay: Counterscreen qHTS for antagonist of cAMP-regulated guanine nucleotide exchange factor 3 (EPAC1) (AID 1645888;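 note: fluorescence loss as bound BODIPY-GDP is released from Rap1B; % of control where 0% means no effect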)). Conditions: Rap1B-BODIPY-GDP nucleotide exchange, fluorescence; series mostly up to 154 µM; activity change, negative = inhibition: at the top concentration.
Sequence of Rap guanine nucleotide exchange factor 3 (Homo sapiens) (O95398 whole entry, looked up): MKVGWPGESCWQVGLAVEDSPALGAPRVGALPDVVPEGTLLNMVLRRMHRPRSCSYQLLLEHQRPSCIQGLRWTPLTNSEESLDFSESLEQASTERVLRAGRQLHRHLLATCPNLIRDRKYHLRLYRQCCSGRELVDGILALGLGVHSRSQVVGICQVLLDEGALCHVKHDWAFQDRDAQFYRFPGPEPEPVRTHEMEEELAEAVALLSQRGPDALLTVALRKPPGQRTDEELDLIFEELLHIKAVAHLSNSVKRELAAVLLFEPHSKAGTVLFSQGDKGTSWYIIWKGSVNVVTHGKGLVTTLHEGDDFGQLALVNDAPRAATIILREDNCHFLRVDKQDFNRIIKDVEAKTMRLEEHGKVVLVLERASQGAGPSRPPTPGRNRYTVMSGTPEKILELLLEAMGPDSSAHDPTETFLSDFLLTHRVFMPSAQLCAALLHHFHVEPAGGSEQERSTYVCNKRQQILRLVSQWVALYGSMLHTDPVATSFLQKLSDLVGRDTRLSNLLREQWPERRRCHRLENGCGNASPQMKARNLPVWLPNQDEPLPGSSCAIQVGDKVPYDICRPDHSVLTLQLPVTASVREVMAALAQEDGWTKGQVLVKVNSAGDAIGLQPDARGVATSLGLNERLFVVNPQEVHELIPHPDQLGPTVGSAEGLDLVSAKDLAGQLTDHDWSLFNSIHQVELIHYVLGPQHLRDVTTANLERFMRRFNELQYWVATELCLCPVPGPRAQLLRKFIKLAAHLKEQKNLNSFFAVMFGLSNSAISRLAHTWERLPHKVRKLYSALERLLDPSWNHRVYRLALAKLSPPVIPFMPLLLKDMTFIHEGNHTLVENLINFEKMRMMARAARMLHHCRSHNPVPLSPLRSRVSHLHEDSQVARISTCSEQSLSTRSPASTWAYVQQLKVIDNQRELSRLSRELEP
In short: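 Rap1B-BODIPY-GDP 250 nM + GDP 50 uM; cpds 7-pt, final 9.74 nM–152 uM (activator mode) or from 7.32 nM upwards (inhibitor mode); RT; FI 480/540 nm at 5 and 30 min, then ± cAMP, reread.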
For `COc1cccc(C(=O)Nc2cccc(C(=O)OCc3cc(=O)n4c(C)csc4n3)c2)c1`, the “activity change, negative = inhibition” value was -7.28%. In the case of `Cc1ccc(C)c(-c2ccc(=O)n(C(C)C(=O)Nc3ccccc3C(F)(F)F)n2)c1` (stereo not given), the “activity change, negative = inhibition” value is reported as -23%. For `COc1ccc(/C=C2\C(=O)NC(=S)N2C(=O)c2ccc(F)cc2)cc1`, the “activity change, negative = inhibition” value was 1.74%. In the case of `Cc1ccc(CNc2nc(NCc3ccccc3)nc3ccsc23)c(C)c1`, the “activity change, negative = inhibition” value is reported as -6.55%. `Cc1cc(SCC(=O)c2ccc(O)c(O)c2)n2nc(C)c(-c3ccccc3)c2n1` was tested, and the “activity change, negative = inhibition” value was 33.6%. For `CCOc1ccccc1NC(=O)CN1C(=O)COc2ccc(S(=O)(=O)NC3CCCC3)cc21`, the “activity change, negative = inhibition” value was 14.2%. With `Cc1ccccc1C(=O)Nc1cccc(C(=O)N/N=C/c2cc(Cl)cc([N+](=O)[O-])c2O)c1` the “activity change, negative = inhibition” value was -11.2%. In the case of `Cc1ccc2[nH]cc(C(c3ccccc3)c3ccc(Cl)s3)c2c1` (stereo not given), the “activity change, negative = inhibition” value is reported as 21.6%. `CCc1nc2c(OCc3ccc(OC)cc3)cccn2c1N(C)C(=O)c1ccc(OC)cc1` was tested, and the “activity change, negative = inhibition” value was 14%. In the case of `COC(=O)C1(C)CC1(c1ccccc1)c1ccccc1` (stereo not given), the activity change, negative = inhibition is reported as 1.55% [at 30.8 µM]. With `COc1ccc(NC(=S)N(CCCN2CCOCC2)C(C)c2cc3cccc(OC)c3o2)cc1` (stereo not given) the “activity change, negative = inhibition” value was -7.2%. For `COc1ccc(OC)c(CNC(=O)CCCc2cn(C)c3ccccc23)c1`, the “activity change, negative = inhibition” value was 3.05%. For `CCc1ccccc1OCC(=O)NCC1COc2ccccc2O1` (stereo not given), the “activity change, negative = inhibition” value was -29.9%. `CC(=O)C(=Cc1ccc(Cl)cc1)C(=O)c1ccccc1` was tested, and the “activity change, negative = inhibition” value was -18.7%. `COc1ccc(NC(=O)CSc2nc(O)cc(=O)n2-c2ccc(OC)cc2)cc1` was tested, and the “activity change, negative = inhibition” value was 19.7%. `Cc1cc(C)cc(-n2ccnc2SCC(=O)Nc2ccc3c(c2)OCO3)c1` was tested, and the “activity change, negative = inhibition” value was 13.3%. In the case of `Cc1ccc(-n2c(CCC(=O)O)ccc2-c2cccs2)cc1Cl`, the “activity change, negative = inhibition” value is reported as 39.6%. For `COc1cc(C2CC(=O)Oc3cc(C)c(Br)c(C)c32)cc(OC)c1OC` (stereo not given), the activity change, negative = inhibition was -6.95% [at 30.8 µM]. In the case of `CCOC(=O)c1ccc(NC(=S)NNC(=O)C2(C)CC2(Cl)Cl)cc1` (stereo not given), the “activity change, negative = inhibition” value is reported as 5.99%. `COc1ccc(C(=O)NC2(C(F)(F)F)NC(=O)N(CCCc3ccccc3)C2=O)c(OC)c1OC` (stereo not given) gave an activity change, negative = inhibition of -10.8% [at 30.8 µM]. Work on `C=CS(=O)(=O)N(Cc1ccccc1Br)[C@H](CO)CC(C)C` yielded an activity change, negative = inhibition of -13.6% [at 30.8 µM]. `Clc1cccc(Cc2c(-c3ccco3)nc3ccc(Br)cn23)c1` was tested, and the activity change, negative = inhibition was -13.4% [at 30.8 µM]. For `CC(C)CCn1c(Oc2ccccc2Cl)nc2c1c(=O)n(C)c(=O)n2C`, the “activity change, negative = inhibition” value was 1.28%. `Fc1ccc(/C=C2\CCCC3=C2Nc2ncnn2C3c2ccc(F)cc2)cc1` (stereo not given) gave an activity change, negative = inhibition of -4.64% [at 30.8 µM]. In the case of `Cc1ccc(-c2cc(C(=O)Nc3ccc(S(=O)(=O)Nc4onc(C)c4C)cc3)c3ccccc3n2)cc1`, the activity change, negative = inhibition is reported as 1.26% [at 30.8 µM]. In the case of `CC(c1nc2ccccc2n1Cc1ccccc1)n1c(-c2cnccn2)nc2ccccc21` (stereo not given), the “activity change, negative = inhibition” value is reported as 5.1%. In the case of `Cc1ccc(C)c(Cn2c(CN(C)Cc3ccccc3)nc3c2c(=O)n(C)c(=O)n3C)c1`, the “activity change, negative = inhibition” value is reported as 17.6%. With `COc1ccc(OCc2nc3ccccc3n2Cc2ccc(C(C)(C)C)cc2)cc1` the “activity change, negative = inhibition” value was 10.7%. In the case of `COn1c2c(c3c4nonc4ccc31)CCCC2`, the “activity change, negative = inhibition” value is reported as 27.8%. `CC(C)C(CCNC(=O)CC(Cc1ccccc1)c1ccco1)c1ccco1` (stereo not given) was tested, and the activity change, negative = inhibition was 24.9% [at 30.8 µM]. In the case of `O=C1C=C(Nc2cccc3cccnc23)c2ccccc2C1=O`, the “activity change, negative = inhibition” value is reported as -0.444%. In the case of `O=C(COc1ccc(Cl)cc1)NC1=NN(c2ccccc2)C(=O)C1`, the “activity change, negative = inhibition” value is reported as 6.09%. Work on `Cc1ccc(NC(=O)CN2C(=O)S/C(=C\c3cccn3-c3cccc(C(=O)O)c3)C2=O)cc1C` yielded an activity change, negative = inhibition of -10.4% [at 30.8 µM]. In the case of `CCc1ccc2c(c1)NC(=O)C2(C)Cc1ccc(F)cc1` (stereo not given), the activity change, negative = inhibition is reported as 16.2% [at 30.8 µM]. With `COc1ccc2c(c1)Cc1sc(NC(=O)c3ccccc3C)nc1-2` the “activity change, negative = inhibition” value was 13.3%. `OC(CSc1ccccc1)CN1CCN(c2cccc(Cl)c2)CC1` (stereo not given) showed an activity change, negative = inhibition of 12.2% [at 30.8 µM]. In the case of `CS(=O)(=O)c1ccc(C(=O)OCc2nnc(-c3ccccc3)o2)cc1[N+](=O)[O-]`, the “activity change, negative = inhibition” value is reported as 5.8%. In the case of `O=C(/C=C/c1ccco1)Nc1nc(-c2ccccn2)cs1`, the “activity change, negative = inhibition” value is reported as 10.4%. Work on `O=S(=O)(NCC(c1cccnc1)N1CCN(c2ccccc2F)CC1)c1cccs1` (stereo not given) yielded an activity change, negative = inhibition of -13.6% [at 30.8 µM]. With `O=C(CSc1ccc2ccccc2c1)Nc1ccc(S(=O)(=O)Nc2nccs2)cc1` the activity change, negative = inhibition was -0.461% [at 30.8 µM].
